Assay results from PubChem BioAssay (NCATS).
Records with an inconclusive call do not appear. Calls of active or inactive are those of the source. Unless noted, calls follow the shape of the dose curve; as a rule, active = well fitted curve in the direction sought with a large enough effect; inconclusive = small, poorly fitted or top-dose-only effect, or another doubt; inactive = no such curve, though single readings can be large; an effect the other way counts as inactive or inconclusive.

What was measured:
[1] = Cell Viability - BJ (AID 421; calls by dose curve;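 also: potency is read from the fitted curve at half-maximal effect; cells exposed to compound for 40 hours at 37 °C before readout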); settings: BJ fibroblast viability, qHTS
Outline: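 Luminescent ATP signal (CellTiter-Glo, 20 min at room temperature) served as the read-out of viable BJ cells after 40 hours of compound treatment. Responses were scaled between DMSO and 100 uM tamoxifen, and AC50 values were obtained by Hill modeling.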

[2] = Cell Viability - Jurkat (AID 426;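 active = dose-dependent loss of cell ATP signal giving a full or clear fitted curve, ranked by lower potency value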;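 also: potency is read from the fitted curve at half-maximal effect; cells exposed to compound for 40 hours at 37 °C before ATP read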); settings: qHTS
Outline: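 Cells of the human T-cell leukemia line Jurkat (E6-1) are seeded at 5000 per well, treated with compound across a concentration range for 40 hours at 37 °C, then lysed with CellTiter-Glo; luminescence reports ATP.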

[3] = Cell Viability - Hek293 (AID 427;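 active = compounds whose dose-response curve shows a full or clear partial loss of cell viability, called from curve shape rather than a numeric limit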;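 also: potency is read from the fitted curve at half-maximal effect; cells exposed to compound for 40 hours at 37 °C before reading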); settings: qHTS
Outline: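 Luminescent ATP read-out (CellTiter-Glo, 20 min RT) after 40 hr compound exposure at 37 °C in complete medium. Signal normalized to DMSO (basal) and 100 uM tamoxifen (100% inhibition); concentration-response fitted with the standard Hill equation to give AC50.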

[4] = Cell Viability - HepG2 (AID 433; calls by dose curve;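 also: potency is read from the fitted curve at half-maximal effect; potency for ATP loss meaning cytotoxicity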); settings: qHTS
Outline: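 HepG2 hepatocellular carcinoma cells (1500/well) were treated with compounds for 40 h at 37 °C in complete medium; intracellular ATP was read by CellTiter-Glo luminescence. Data were normalized to DMSO and 100 uM tamoxifen, and AC50 came from Hill fits.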

[5] = Cell Viability - MRC5 (AID 434; calls by dose curve;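 also: potency is read from the fitted curve at half-maximal effect; potency reflects cytotoxicity seen as loss of intracellular ATP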); settings: MRC5 lung fibroblast viability, qHTS
Outline: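 Decrease in intracellular ATP, quantified by luciferase light output, reflects compound toxicity toward MRC5 cells exposed for 40 hr in complete culture medium. Concentration-response curves, scaled between DMSO and 100 uM tamoxifen, gave AC50 values.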

[6] = Cell Viability - SK-N-SH (AID 435; calls by dose curve;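 also: potency is read from the fitted curve at half-maximal effect; compound exposure lasted 40 h at 37 °C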); settings: SK-N-SH neuroblastoma cell viability qHTS
Outline: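 SK-N-SH human neuroblastoma cells (1500/well) were exposed to compounds in complete medium for 40 h at 37 °C, and intracellular ATP was then measured by CellTiter-Glo luminescence. AC50 was taken from Hill fits, normalized to DMSO and 100 uM tamoxifen.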

[7] = molecular target: Mitogen-activated protein kinase 10 (Mus musculus) (UniProt Q61831); assay: JNK3 AlphaScreen Assay (AID 530; active = well fitted curve in either direction with a large enough effect, not every such curve was filed as active;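 also: kinase came from lysate of stimulated human HepG2 cells; signal reports phosphorylation of biotinylated GST-cJun 1-79 at Ser73 with 10 µM ATP; % is scaled to controls: 0 for no effect and ±100 for the full control effect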)
Outline: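 Phosphorylation of biotinylated GST-cJun(1-79) at Ser73 is measured by AlphaScreen proximity luminescence. Enzyme is JNK3 in HepG2 lysates activated with interleukin-1beta and tumor necrosis factor alpha; ATP is 10 uM final.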

[8] = Cell Viability - N2a (AID 540); settings: N2a mouse neuroblastoma cell viability; at 92.2 µM (top of the series);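 also: plate controls were DMSO alone for no effect and tamoxifen control for full effect; nearly all actives have a fitted effect of over 45% in size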
Outline: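 Cytotoxicity was scored as loss of cellular ATP in N2a cells, a mouse neuroblastoma line. Compounds are applied in a qHTS concentration series for 40 hr at 37 °C.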

[9] = Cell Viability - NIH 3T3 (AID 541); settings: NIH 3T3 cell viability, qHTS; at 92.2 µM (top of the series);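 also: plate controls were DMSO alone for no effect and tamoxifen positive control for full effect; nearly all actives have a fitted effect of over 25% in size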
Outline: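 Cells seeded at 1000/well, rested 5 hr at 37 °C, then dosed and incubated 40 hr at 37 °C. CellTiter-Glo added, 20 min room temperature, luminescence read. AC50 by Hill fit.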

[10] = Cell Viability - HUV-EC-C (AID 542); also: % is scaled to controls: 0 for no effect and ±100 for the full control effect; nearly all actives have a fitted effect of over 35% in size
Outline: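 Cells were seeded at 1000 per well and incubated 5 hr at 37 °C before compound addition. After 40 hr at 37 °C, CellTiter-Glo reagent was added for 20 min and luminescence read. AC50 values came from Hill-equation modelling.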

[11] = Cell Viability - H-4-II-E (AID 543); also: % is scaled to controls: 0 for no effect and ±100 for the full control effect; nearly all actives have a fitted effect of over 35% in size
Outline: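 Cells seeded at 1500 per well and rested 5 hr; compounds added; 40 hr incubation at 37 °C; CellTiter-Glo added, 20 min at room temperature; luminescence read. Hill-equation fits gave AC50.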

[12] = Cell Viability - SH-SY5Y (AID 544);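 also: 0% = DMSO alone and -100% = 100 µM tamoxifen; nearly all actives have a fitted effect of over 55% in size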
Outline: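 Cells were plated at 1500 per well and allowed 5 hr at 37 °C. Compounds were added across a concentration range and incubated 40 hr at 37 °C. CellTiter-Glo was added for 20 min at room temperature before luminescence reading.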

[13] = Cell Viability - Renal Proximal Tubule (AID 545);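 also: 0% = DMSO only and -100% = 100 µM tamoxifen; nearly all actives have a fitted effect of over 40% in size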
Outline: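 Primary rat renal proximal tubule cells (1000/well) were treated with compounds for 40 hr at 37 °C in complete medium. Intracellular ATP was measured by CellTiter-Glo luminescence, and AC50 values came from Hill-equation fits of concentration-response data.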

[14] = Cell Viability - Mesenchymal (AID 546);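 also: cells exposed to compound for 40 hours before reading; 0% = DMSO only and -100% = 100 µM tamoxifen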
Outline: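 In this qHTS cytotoxicity format, glomerulus-derived human mesenchymal kidney cells received compound for 40 hr, then luciferase-based ATP quantitation. Concentration-response data were fitted with the Hill equation.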

[15] = Cellular Toxicity (caspase-3) Jurkat (AID 655);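 also: cells exposed to compound for 16 h at 37 °C before reading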
Outline: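 Jurkat cells (5000/well) in complete medium were treated with compounds for 16 hr at 37 °C, then Caspase-Glo 3/7 luminescence was read after 20 min at room temperature. Data normalized to DMSO (basal) and 100 uM tamoxifen (100%); AC50 from Hill fit.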

[16] = Cellular Toxicity (caspase-3) HUV-EC-C (AID 656);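 also: 0% = DMSO basal and 100% = 100 µM tamoxifen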
Outline: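 HUV-EC-C endothelial cells, 1000/well, were pre-incubated 5 hr at 37°C, then exposed to compounds for 16 hr at 37°C. Caspase-Glo 3/7 luminescence was read after 20 min at room temperature. AC50 came from Hill fits, normalized to DMSO and 100 uM tamoxifen.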

[17] = Cellular Toxicity (caspase-3) SHSY5Y (AID 657)
Outline: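 SH-SY5Y human neuroblastoma cells (1500/well) were treated with compounds for 16 h at 37 °C, then Caspase-Glo 3/7 luminescence was read after 1 h at room temperature. Data normalized to DMSO and 10 uM staurosporine; AC50 from Hill fits.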

[18] = Cellular Toxicity (caspase-3) BJ (AID 658);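 also: 0% = DMSO basal and 100% = 10 µM staurosporine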
Outline: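 Plated BJ cells (1000/well) rested 5 hr, received compound for 16 hr at 37 °C, then Caspase-Glo 3/7 reagent for 1 hr at room temperature before luminescence reading.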

[19] = Cellular Toxicity (caspase-3) MRC-5 (AID 659);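 also: 0% = DMSO basal and 100% = 10 µM staurosporine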
Outline: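 Apoptosis readout in MRC-5 cells: luciferase light generated after caspase 3/7 cleaves a peptide-aminoluciferin substrate, measured post 16 hr compound incubation at 37 °C.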

[20] = Cellular Toxicity (caspase-3) Mesangial (AID 660);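 also: combined caspase 3 and 7 activity read by Caspase-Glo luminescence; cells exposed to compound for 16 h before the caspase read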
Outline: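 Seed cells derived from normal human renal glomeruli, incubate 5 h, add compounds across concentrations and incubate 16 h at 37 °C. Caspase 3/7 activation is then quantified by luciferase light, with AC50 derived by Hill modeling.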

[21] = Cellular Toxicity (caspase-3) SK-N-SH (AID 661);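 also: 0% = DMSO basal and 100% = 10 µM staurosporine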
Outline: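 Cells were seeded and incubated 5 hr at 37 °C, dosed with compound over a concentration range for 16 hr, then given Caspase-Glo 3/7 reagent for 1 hr at room temperature before luminescence reading.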

[22] = Cellular Toxicity (caspase-3) H-4-II-E (AID 663);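 also: cells exposed to compound for 16 hr before readout; 0% = DMSO basal and 100% = 100 µM tamoxifen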
Outline: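 Caspase 3/7 activation measured in H-4-II-E cells in complete culture medium after 16 hr treatment at 37 °C, using luciferase-coupled substrate readout; AC50 values come from Hill-equation fits of normalized concentration-response data.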

[23] = Cellular Toxicity (caspase-3) Hek293 (AID 664);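 also: cells exposed to compound for 16 h at 37 °C before readout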
Outline: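 qHTS, HEK293 (human embryonic kidney), 16 h cpd exposure in complete medium. Caspase-3/7 activation = luminescence increase; normalized to DMSO/100 uM tamoxifen; Hill-fit AC50.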

CCOc1cc(C=O)ccc1O
inactive: Potency [1] > 92 µM | Potency [2] > 92 µM | Potency [3] > 92 µM | Potency [4] > 92 µM | Potency [5] > 92 µM | Potency [6] > 92 µM | outcome [7] | activity change, negative = cytotoxicity [8] -1.75% | activity change, negative = cytotoxicity [9] 1.57% | outcome [10] | outcome [11] | outcome [12] | outcome [13] | outcome [14] | outcome [15] | outcome [16] | outcome [17] | outcome [18] | outcome [19] | outcome [20] | outcome [21] | outcome [22] | outcome [23]
